Results: the supplement of paper PMC6555819

System: RXRa homodimer (NR concentration 180 nM)
Assay: PBM binding z-score (relative to random genomic background probes); higher = stronger binding; sequences stand for … in GC…GCGATTGACAGCGTAGAATGAAGG
How it was run: (§1)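 Binding buffer was PBS pH 7.4 with 2% milk, 0.02% Triton X-100, 1 mM DTT, 0.2 mg/mL BSA and 0.4 mg/ml salmon testes DNA. In it, ligand-free nuclear receptor dimers were incubated 1 h on custom Agilent 4×180K protein-binding microarrays carrying double-stranded probes. Antibodies against each partner (one per run) detected binding, and z-scores were calculated against random background probes after regression normalization of scanned fluorescence.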

In order of falling PBM binding z-score:
1. CGTCCAAGGTGAAAGGTCAGTGAAGAGATGACGG  7.85
2. TGTCAAAGTTCAAAGGTAACGGAAGTATCCACAC  7.52
3. CGTCCGAGGTCAGCAGGTCAGTGAAAGCGACGTG  6.26
4. ATATCTAGGTTAAGGGTCATTCAGGTTGGTTCGC  5.68
5. GCTAGTTGGTTAGTAAAAGGTCACACACCGGTCG  5.33
6. TGTCAAAGTTCAAATGTAACGTAAGTATCCACAC  5.3
7. CCTTACGGGTCAAGATTATAGCACGGGTGGTACG  5.02
8. ATATGTTGGTTAAGGGTCATTCAGGTTGGTTCGC  4.9
9. CCTTACGGGTCACTGACAGATTATAGCATTTGGA  4.89
10. TCTGATAGGTCAACGATGGTCAGCTAATCTGCTA  4.73
11. CCTACTGGGCCAAGAAAGGTCATTGATTCAGTGA  4.4
12. ACCGAAAGGTCGAGGTGAGTATAGAGAAAGGGAA  4.35
13. CAAACTAGGTCAACGGTCAAAGTCGAGCCAACCA  4.02
14. TATACAGGTTCAAAGGCCAGAGTACGAATGTCGA  3.63
15. CCGACTGGGGCAAAGGTTACCATTCTCAGTACGA  3.26
16. CCTACTGGGCCAAGGTCATTGTTCAGTCAAAGCA  2.91
17. CGAACTAGGTCATCCTGGACAGTGAATACATTGA  2.67
18. AGAATGAGGTTATTAAGTTCAGGGAATTGCGGTC  2.52
19. AGTATGAGGTTATACGTAGATCAGGGAAGAAAGT  2.18
20. AGAATGAGGTTATACGTCGATCAGGGAAGAAAGT  2.07
21. ATACCAAGGTGATCGTGAGGTCGTGGATACTAAC  2.04
22. TAGCCTAGGTCAGATCGGGCCAATATACGCTATA  1.51
23. AGAACGAGGGCACGCTGAGTTGATAGGAGAGTAG  1.35
24. GGAAAGAGGGCATTCGAGTTGATAGCATGGCGAT  1.32
25. GCTATTGGTTGAAAGGGCAACCGAATGATTCTCG  1.32
26. ACAGAAAGGTGAGTGAAGGTAACTCAGCTGGACG  1.28
27. GGAACGAGGGCAAGTTGATACCAGAGTTTGATGG  1
28. GCAAGCAGGCCATTTGGGTCACTCAATGACGGGC  0.769
29. GGAACGAGGGCAAGTTGCTAGCAGAGTTTGATGG  0.745
30. ACTAGCAGGCGAAGTTTGGGTCACTCAAACAAAG  0.656
31. ATTTCTAGGTAAGACTCAGTTCAGTGAAGAACGC  0.351
32. GCAGACAGTTGAAACGCAGGTAACTCAGGGTGGC  0.339
33. CCGAGTAGGTTATGGGGCTTTCAGGCAACGGTGA  0.293
34. TCGAGTAGGTTAGTCGGGGCATTTAGCCAACATA  0.261
35. ATCTCTCGGTAAGACTCAGTTCAGTGAAGAACGC  0.224
36. AATACAGTGTCACTAGGCCAGAGTAGGTACGAAT  0.185
37. ATCTCTAGGTAACCAAGTTAAGTGAATGCCGAAC  0.154
38. CCGACTGGGGCAAAGCTTACCATACTCAGTACGA  -0.115
39. ATCTCTAGGTAAAAGCTCAGTGAATCCCGAGGAT  -0.149
40. GATACAGGCTCAAGGCCAGAGTACGCGTATTGAT  -0.27

System: THRa:RXRa (NR concentration 90 nM, RXRa partner concentration 90 nM)
Assay: as above
How it was run: as §1

In order of falling PBM binding z-score:
1. TAGCCTAGGTCAGATCGGGCCAATATACGCTATA  4.32
2. CGTCCGAGGTCAGCAGGTCAGTGAAAGCGACGTG  4.09
3. CGTCCAAGGTGAAAGGTCAGTGAAGAGATGACGG  3.97
4. ATATCTAGGTTAAGGGTCATTCAGGTTGGTTCGC  3.82
5. GCTAGTTGGTTAGTAAAAGGTCACACACCGGTCG  3.66
6. ATACCAAGGTGATCGTGAGGTCGTGGATACTAAC  3.62
7. GGAAAGAGGGCATTCGAGTTGATAGCATGGCGAT  3.61
8. CCTACTGGGCCAAGGTCATTGTTCAGTCAAAGCA  3.45
9. CCTACTGGGCCAAGAAAGGTCATTGATTCAGTGA  3.43
10. ATATGTTGGTTAAGGGTCATTCAGGTTGGTTCGC  3.25
11. CAAACTAGGTCAACGGTCAAAGTCGAGCCAACCA  3.14
12. AGAATGAGGTTATTAAGTTCAGGGAATTGCGGTC  3.11
13. TCTGATAGGTCAACGATGGTCAGCTAATCTGCTA  3.1
14. TGTCAAAGTTCAAAGGTAACGGAAGTATCCACAC  2.99
15. ACCGAAAGGTCGAGGTGAGTATAGAGAAAGGGAA  2.94
16. CGAACTAGGTCATCCTGGACAGTGAATACATTGA  2.89
17. ACAGAAAGGTGAGTGAAGGTAACTCAGCTGGACG  2.58
18. AGTATGAGGTTATACGTAGATCAGGGAAGAAAGT  2.4
19. CCTTACGGGTCACTGACAGATTATAGCATTTGGA  2.38
20. TGTCAAAGTTCAAATGTAACGTAAGTATCCACAC  2.16
21. CCTTACGGGTCAAGATTATAGCACGGGTGGTACG  2.02
22. AGAATGAGGTTATACGTCGATCAGGGAAGAAAGT  2.01
23. ACTAGCAGGCGAAGTTTGGGTCACTCAAACAAAG  1.91
24. AGAACGAGGGCACGCTGAGTTGATAGGAGAGTAG  1.82
25. GCAAGCAGGCCATTTGGGTCACTCAATGACGGGC  1.79
26. CCGACTGGGGCAAAGGTTACCATTCTCAGTACGA  1.66
27. GGAACGAGGGCAAGTTGATACCAGAGTTTGATGG  1.31
28. TATACAGGTTCAAAGGCCAGAGTACGAATGTCGA  1.25
29. TCGAGTAGGTTAGTCGGGGCATTTAGCCAACATA  1.12
30. ATTTCTAGGTAAGACTCAGTTCAGTGAAGAACGC  0.941
31. GCAGACAGTTGAAACGCAGGTAACTCAGGGTGGC  0.919
32. GGAACGAGGGCAAGTTGCTAGCAGAGTTTGATGG  0.911
33. ATCTCTAGGTAACCAAGTTAAGTGAATGCCGAAC  0.825
34. ATCTCTCGGTAAGACTCAGTTCAGTGAAGAACGC  0.746
35. CCGAGTAGGTTATGGGGCTTTCAGGCAACGGTGA  0.519
36. GCTATTGGTTGAAAGGGCAACCGAATGATTCTCG  0.466
37. AATACAGTGTCACTAGGCCAGAGTAGGTACGAAT  0.145
38. ATCTCTAGGTAAAAGCTCAGTGAATCCCGAGGAT  0.0962
39. CCGACTGGGGCAAAGCTTACCATACTCAGTACGA  -0.341
40. GATACAGGCTCAAGGCCAGAGTACGCGTATTGAT  -0.479
